Rows were chosen to be rich in hits. Some 3.2% of all compounds tested hit in one or more screens of this group.
rCAG RNA binder: binds r(CAG) RNA repeats | inhibition, % at 3 µM | AID 651821 | 1.3% of 370,000 active | r(CAG) RNA repeat, TO-PRO-1 dye displacement fluorescence;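 active = inhibition above the plate cutoff, the mean of all test compounds on that plate plus 3 SD, cut at about 35% in these data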;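 also: higher means more dye released from RNA so lower well fluorescence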
DAGLB inh: blocks human DAGLB lipase activity. Q8NCG7. 0.059% of 340,000 active. inhibition, % at 5.17 µM. HEK293T DAGLB membrane lysate, EnzChek fluorogenic substrate; in the data active = inhibition above about 34%
Target sequence (Q8NCG7 whole entry, looked up): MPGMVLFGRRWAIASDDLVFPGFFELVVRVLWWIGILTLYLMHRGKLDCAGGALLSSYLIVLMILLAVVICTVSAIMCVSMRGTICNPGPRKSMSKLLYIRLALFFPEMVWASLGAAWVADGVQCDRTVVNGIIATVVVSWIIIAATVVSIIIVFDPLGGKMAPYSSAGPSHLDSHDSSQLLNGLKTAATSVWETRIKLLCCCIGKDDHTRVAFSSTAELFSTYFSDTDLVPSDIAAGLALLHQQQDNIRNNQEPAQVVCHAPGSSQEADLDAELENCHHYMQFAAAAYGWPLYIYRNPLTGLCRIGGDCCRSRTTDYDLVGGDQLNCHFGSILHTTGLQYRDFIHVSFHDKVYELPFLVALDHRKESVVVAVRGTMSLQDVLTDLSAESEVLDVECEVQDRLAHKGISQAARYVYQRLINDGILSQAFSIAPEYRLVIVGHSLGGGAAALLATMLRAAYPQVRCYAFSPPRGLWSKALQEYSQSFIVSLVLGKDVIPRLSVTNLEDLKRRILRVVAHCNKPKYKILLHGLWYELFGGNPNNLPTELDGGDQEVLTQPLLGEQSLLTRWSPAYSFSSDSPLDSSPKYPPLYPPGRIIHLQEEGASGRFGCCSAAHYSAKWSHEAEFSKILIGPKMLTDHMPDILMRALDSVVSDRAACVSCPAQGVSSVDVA
NadD inh: NadD (S. aureus) enzyme inhibition; purified NadD enzyme, colorimetric absorbance read-out; inhibition, % at 20 µM; 0.78% of 360,000 active; in the data active = inhibition above about 26%
bovine MsrA act: activates bovine MsrA enzyme; purified bovine MsrA, absorbance read-out; activation, % at 10.6 µM; 0.3% of 360,000 active; in the data active = activation above about 7.5%
Pemphigus Ab inh: blocks pemphigus antibody binding to human desmoglein-3; P32926; DSG3-coupled beads, scFv-anti-DSG3-GFP binding, flow cytometry; active compounds read low; binding (percent of control), % at 10 µM; 0.48% of 310,000 active; AID 588358;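 active = binding more than 3 SD below its plate's average and above zero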;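 also: hits lower antibody fragment binding to DSG3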
MsrA inhibitor: bovine MsrA inhibition. purified bovine MsrA, absorbance read-out. inhibition, % at 15.5 µM. 0.75% of 360,000 active. AID 651718
MsrA conf: confirmation of bovine MsrA inhibitors. shares compounds with MsrA inhibitor. purified bovine MsrA, absorbance read-out. inhibition, % at 15.5 µM. 41% of 2,300 active. AID 651822;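 also: coupled to thioredoxin reductase with NADPH and selenocystamine and DMSO as substrate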
Hits are given with their value; i = inactive; nt = no result shown. Rule as the data show it, unless noted: active = inhibition above about 4.5%; inactive = the rest.

SMILES | rCAG RNA binder | DAGLB inh | NadD inh | bovine MsrA act | Pemphigus Ab inh | MsrA inhibitor | MsrA conf
CC(C)Oc1cccc(-c2n[nH]c(=S)n2N=Cc2ccc(O)cc2O)c1 | i | nt | nt | nt | nt | nt | nt
COC(=O)c1ccccc1NC(=S)NC(C)=O | i | i | i | i | i | i | nt
Cc1cc(F)ccc1C(O)c1ncc(-c2ccccc2F)[nH]1 (stereo unspecified) | i | nt | i | i | nt | i | nt
COc1ccc(NC(=O)C2=CC(c3ccc(OC)cc3)=NS(=O)(=O)N2C)cc1 | i | i | i | i | i | 5.4 | i
Nc1ccc(Nc2ccc([N+](=O)[O-])cc2[N+](=O)[O-])cc1 | i | i | i | i | i | i | nt
O=C(O)c1cccn2c(=O)c3ccccc3nc12 | i | i | i | i | i | 4.7 | i
CCSc1nnc(NC(=O)c2cccs2)s1 | i | i | i | i | i | 5.2 | i
O=C(N/N=C/C(Br)=C/c1ccccc1)c1cnccn1 | i | i | i | i | i | 6.3 | 4.6
O=C(CSc1ncnc2sc3c(c12)CCCC3)Nc1ccc(Oc2ccccc2)cc1 | i | nt | nt | nt | nt | nt | nt
Cc1cc(N/N=C/c2ccc(O)cc2)nc(NS(=O)(=O)c2ccccc2)n1 | i | i | i | i | i | 4.9 | 5.3
Nc1ccc(-c2cnc(-c3ccc(N)cc3)nc2)cc1 | i | i | i | i | i | 8.6 | 7.6
COc1ccc(/C=N/NC(=S)NCc2ccccc2)cc1OC | i | i | i | i | i | i | nt
COc1ccc(CC(N)c2csc(NC(=O)Nc3ccc(OC)cc3)n2)cc1 (stereo unspecified) | i | nt | i | i | nt | i | nt
Cc1cccc(NC(=O)/C=C/c2cccs2)n1 | i | i | i | i | i | 5.0 | i
COc1cccc(N=c2oc3ccccc3cc2-c2nc3ccccc3[nH]2)c1 | i | i | i | i | nt | 5.2 | i
Cn1c(=O)n(C)c2cc(/C=N/NC(N)=S)ccc21 | i | i | i | i | i | 5.5 | 4.8
C=CCN1C(=O)[C@@H](CC(=O)N2CCCCC2)[C@]2(C(=O)OCC)CCCCC/C=C/12 | i | nt | nt | nt | nt | nt | nt
Cc1ccc(CN2C(=O)C(CC(C)C)Nc3ncnc(N4CCCCC4)c32)cc1 (stereo unspecified) | i | nt | i | i | nt | i | nt
COc1ccc2nc(NC(=S)N(C)C)sc2c1 | i | i | i | i | i | 6.3 | i
COCCn1c(=S)[nH]c2sc3c(c2c1=O)CCCC3 | i | i | i | i | i | 5.5 | i
Cc1nc(Nc2ccncc2)c2oc3ccccc3c2n1 | i | i | i | i | i | 5.4 | i
CS/C(=C/[N+](=O)[O-])Nc1cccc2c1C(C)CC2(C)C (stereo unspecified) | i | i | i | i | i | 23 | 20
Cn1cnc([N+](=O)[O-])c1S(=O)(=O)Oc1ccc(Cl)cc1 | i | i | i | i | nt | 23 | 13
O=S1(=O)c2ccc(Br)cc2OC[C@@H](Cc2ccccc2)N1Cc1cn(CC2CCCCC2)nn1 | i | nt | nt | nt | nt | nt | nt
CC(C)OC(=O)/C(=C/c1ccc2c(c1)c1ccccc1n2C)NC(=O)c1ccccc1 | i | i | i | i | i | 4.8 | i
SMILES | rCAG RNA binder | DAGLB inh | NadD inh | bovine MsrA act | Pemphigus Ab inh | MsrA inhibitor | MsrA conf
COc1ccc(C2=NS(=O)(=O)N(C)C(C(=O)NCc3cccs3)=C2)cc1OC | i | i | i | i | i | 4.7 | i
C#Cc1cccc(Nc2nc(NCCOC)nc3ccsc23)c1 | i | nt | i | i | nt | 12.4 | 10.8
Cc1ccccc1-c1c(C)oc2cc(O)ccc2c1=O | i | i | i | i | i | 4.9 | i
COc1ccccc1C1=CC(=O)C[C@H](c2ccc3c(c2)OCO3)C1 | i | i | i | i | i | 6.3 | i
CCCCCCCCN1C(=O)[C@H](CC(=O)N2CCCCC2)C[C@@]2(C(=O)OC)CC(C)(C)CC=C12 | i | nt | nt | nt | nt | i | nt
COCc1cc(=O)n2[nH]cc(-c3ccccc3)c2n1 | i | i | i | i | i | i | nt
O=C(NCc1ccccc1Cl)[C@H]1CCCN1C(=O)[C@H]1CCCN1C(=O)c1cccc2ccccc12 | i | nt | i | i | nt | i | nt
CCN(CC(=O)Nc1ccc(NC(C)=O)cc1)C(=O)c1cccc(S(=O)(=O)N2CCc3ccccc3C2)c1 | i | i | i | i | i | i | nt
COCc1cc(C)nc(OCC(=O)N/N=C/c2ccc(-c3cc([N+](=O)[O-])ccc3C)o2)c1C#N | i | i | i | i | i | i | nt
C#Cc1cccc(Nc2nc(NCc3ccccc3OC)nc3ccsc23)c1 | i | nt | i | i | nt | 17.7 | 11.1
COc1ccc(-c2oc3c(c2C#CC2(O)CCCCC2)C(OC)CCC3)cc1 (stereo unspecified) | i | nt | i | i | nt | i | nt
CCCCNS(=O)(=O)/C=C/c1cc2c(cc1CNC(=O)OC(C)(C)C)OCO2 | i | nt | nt | nt | nt | nt | nt
O=C1N=C(N2CCOCC2)S/C1=C/c1cccs1 | i | i | i | i | i | 5.4 | 5.4
Cc1cccc(-c2cccc3c4c([nH]c23)[C@@H]2C[C@H](N(C)C(=O)c3cccc(Cl)c3)[C@H]([C@H](C)O)CN2CC4)c1 | i | nt | nt | nt | nt | nt | nt
COC(=O)CN(c1nc(C)c(Br)c(OC)n1)S(=O)(=O)c1ccccc1 | i | i | i | i | i | 13 | 12
Cc1cc(=O)[nH]c(N/N=C/c2ccc(N(C)C)cc2)n1 | i | i | i | i | i | 7.6 | 6.2
Cc1ccc(N2CCN(C(C(=O)Nc3c(C)cccc3C)c3ccccc3OC(F)(F)F)CC2)cc1 (stereo unspecified) | i | nt | nt | nt | nt | i | nt
O=[N+]([O-])c1ccc(Nc2ccccn2)c([N+](=O)[O-])c1 | i | i | i | i | i | 5.3 | i
COc1cc(/C=C2/NC(=O)N(Cc3ccccc3F)C2=O)cc(OC)c1O | i | i | i | i | i | 5.0 | i
COc1ccc(-n2sc3c(c2=S)-c2cc(OC)ccc2NC3(C)C)cc1 | i | i | i | i | i | i | nt
CCOC(=O)C(=O)/C(C#N)=C/Nc1ccc(F)cc1 | i | i | i | i | i | i | nt
COc1ccc(C(=O)N2CCCC(c3cc(C(=O)NCc4ccc(F)cc4)no3)C2)cc1 (stereo unspecified) | i | nt | i | i | nt | i | nt
O=C(/C=C/c1cccs1)Nc1ccncc1 | i | i | i | i | i | 5.9 | 5.3
CCOC(=O)/C(C#N)=C/Nc1cc(F)ccc1C | i | i | i | i | i | 5.8 | i
C/C(=N/Nc1nc(C)cc(C)n1)c1ccc(Br)cc1 | i | i | i | i | i | i | nt
COC(c1ccccc1)c1nc2ccccc2[nH]c1=O (stereo unspecified) | i | i | i | i | i | i | nt
NC(CSS(=O)(=O)O)=NCCC12CC3CC(CC(O)(C3)C1)C2 | i | i | i | i | i | 7.5 | i
COc1cc(CN2C[C@@H](CO)O[C@@H](n3cnc4c(NCc5ccc(F)cc5)ncnc43)C2)cc(OC)c1OC | i | nt | i | i | nt | i | nt
CCN(CC)Cc1c(O)ccc2c1O/C(=C\C=C\c1ccccc1)C2=O | i | i | i | i | i | i | nt

Source: PubChem BioAssay (several laboratories)
